Results taken from PubChem BioAssay (NCI).
This is part of a sample that, as a whole, favours compounds with a hit. Of some 79,000 tested, about 15% had one in any assay. Calls of active or inactive are those of the source. Cut-off read from the data, not from the text of the source: active = growth inhibition above about 70%; inactive = the rest.

Tests used:
[1] = NCI Yeast Anticancer Drug Screen. Data for the wt1 strain (AID 149);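 note: 0% = growth of vehicle-treated wt1 cultures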; conditions: S. cerevisiae wt1 strain (SPY 50644) growth inhibition, stronger effect = higher value
Procedure, shortened: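 wt1 yeast, compound-treated; % growth inhibition vs vehicle control.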

[2] = NCI Yeast Anticancer Drug Screen. Data for the rad50EPP+ strain (AID 151);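 note: 0% = growth of vehicle-treated control cultures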; conditions: S. cerevisiae rad50 mutant strain, stronger effect = higher value
Procedure, shortened: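 Measured: growth inhibition of rad50EPP+ yeast. Reference: vehicle-treated controls. Screen uses strains with defined genetic alterations in DNA damage repair or cell cycle control.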

[3] = NCI Yeast Anticancer Drug Screen. Data for the mgt1 strain (AID 153); conditions: S. cerevisiae mgt1 mutant growth inhibition, stronger effect = higher value
Procedure, shortened: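 Compounds were applied to mgt1 mutant yeast, and growth was then compared against vehicle-treated control cultures to give percent inhibition.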

[4] = NCI Yeast Anticancer Drug Screen. Data for the mec2-1 strain (AID 157); conditions: S. cerevisiae mec2-1 strain, stronger effect = higher value
Procedure, shortened: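 Compounds were applied to mec2-1 yeast cells. Their growth was then compared with that of vehicle-treated cultures to give growth inhibition.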

[5] = NCI Yeast Anticancer Drug Screen. Data for the rad14 strain (AID 159);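 note: 0% = growth of vehicle-treated control cultures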; conditions: S. cerevisiae rad14 strain growth inhibition, stronger effect = higher value
Procedure, shortened: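 Test compounds were applied to a repair-deficient yeast strain. Its growth was then compared with that of cultures given vehicle alone, and inhibition was expressed relative to those controls.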

[6] = NCI Yeast Anticancer Drug Screen. Data for the sgs1 mgt1 strain (AID 161);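 note: 0% = growth of cultures given vehicle only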; conditions: S. cerevisiae sgs1 mgt1 strain, stronger effect = higher value
Procedure, shortened: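 Percent growth inhibition was derived by comparing compound-exposed mutant yeast with vehicle-exposed cultures. The strain carries alterations in DNA damage repair.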

[7] = NCI Yeast Anticancer Drug Screen. Data for the CLN2oe strain (AID 163);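 note: 0% = growth of vehicle-only control cultures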; conditions: S. cerevisiae CLN2oe strain, stronger effect = higher value
Procedure, shortened: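 Cells of an engineered yeast line with disturbed cell-cycle regulation are treated with compound. Inhibition of growth is then calculated relative to the vehicle-treated reference.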

[8] = NCI Yeast Anticancer Drug Screen. Data for the cln2 rad14 strain (AID 165);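 note: 0% = growth equal to vehicle treated cultures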; conditions: S. cerevisiae cln2 rad14 strain, stronger effect = higher value
Procedure, shortened: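 Strain: cln2 rad14 yeast, altered in cell cycle control and DNA damage repair. Read-out: growth inhibition vs vehicle.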

[9] = NCI Yeast Anticancer Drug Screen. Data for the bub3 strain (AID 167); conditions: S. cerevisiae bub3 mutant strain, stronger effect = higher value
Procedure, shortened: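 Yeast carrying a defined mutation is treated with each compound, and growth is compared with that of vehicle-exposed cells to give inhibition.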

[10] = NCI Yeast Anticancer Drug Screen. Data for the wt2 strain (AID 169);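 note: 0% = growth of vehicle-treated yeast cultures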; conditions: S. cerevisiae wt2 strain growth inhibition, stronger effect = higher value
Procedure, shortened: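 Growth of compound-treated yeast is measured and expressed as inhibition relative to vehicle-only controls.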

[11] = NCI Yeast Anticancer Drug Screen. Data for the mlh1 strain (AID 171);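 note: 0% = growth of vehicle-treated control cultures of the same strain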; conditions: S. cerevisiae mlh1 strain growth inhibition, stronger effect = higher value
Procedure, shortened: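 Test agents were incubated with yeast bearing a defined DNA damage repair or cell cycle control alteration; values are growth inhibition normalised to vehicle-treated cultures.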

[12] = NCI Yeast Anticancer Drug Screen. Data for the sgs1 strain (AID 173);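 note: 0% = growth of vehicle-only control cultures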; conditions: S. cerevisiae sgs1 mutant, stronger effect = higher value
Procedure, shortened: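 Strain with an altered DNA repair or cell cycle pathway exposed to compound. Growth then measured. Value = inhibition versus vehicle control.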

[13] = NCI Yeast Anticancer Drug Screen. Data for the mlh1 rad18 strain (AID 175); conditions: S. cerevisiae mlh1 rad18 strain growth inhibition, stronger effect = higher value
Procedure, shortened: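 A repair-deficient yeast strain is exposed to test compound, and growth is scored relative to vehicle-treated controls.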

[14] = NCI Yeast Anticancer Drug Screen. Data for the rad18 strain (AID 177); conditions: S. cerevisiae rad18 mutant growth inhibition, stronger effect = higher value
Procedure, shortened: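 DNA-repair-defective yeast; compound treatment; growth inhibition scored against vehicle.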

[15] = NCI Yeast Anticancer Drug Screen. Data for the rad50 strain (AID 155);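 note: 0% = growth of vehicle-only cultures of the same strain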; conditions: S. cerevisiae rad50 strain growth inhibition, stronger effect = higher value
Procedure, shortened: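 Genetically altered yeast (DNA repair pathway); compound treatment; growth inhibition vs vehicle ctrl.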

[16] = at 5.0 µM (retest, dose inferred, filed as 0.5)
[17] = at 50.0 µM (retest, dose inferred, filed as 5.0)

Measured: growth inhibition

NNc1nnc(-c2ccccc2)nc1Cc1ccccc1
inactive: [1]; at 1.2 µM -25% | [1]; at 3.7 µM -15% | [1]; at 11.0 µM -7% | [2]; at 1.2 µM -12% | [2]; at 3.7 µM -3% | [2]; at 11.0 µM 12% | [2]; at 33.0 µM 48% | [3]; at 1.2 µM 16% | [3]; at 3.7 µM 21% | [3]; at 11.0 µM 21% | [4]; at 1.2 µM -11% | [4]; at 3.7 µM -9% | [4]; [16] 2% | [4]; at 11.0 µM -8% | [5]; at 1.2 µM -8% | [5]; at 3.7 µM -16% | [5]; at 11.0 µM -12% | [6]; [16] -7% | [7]; at 1.2 µM 25% | [7]; at 3.7 µM 18% | [7]; at 11.0 µM 11% | [8]; [16] 12% | [9]; at 1.2 µM 16% | [9]; at 3.7 µM 5% | [9]; [16] -9% | [9]; at 11.0 µM -17% | [10]; at 1.2 µM -34% | [10]; at 3.7 µM -30% | [10]; at 11.0 µM -11% | [11]; at 1.2 µM 6% | [11]; at 3.7 µM 4% | [11]; at 11.0 µM 27% | [12]; at 1.2 µM -15% | [12]; at 3.7 µM -15% | [12]; at 11.0 µM -6% | [13]; [16] -30% | [14]; at 1.2 µM -17% | [14]; at 3.7 µM -30% | [14]; at 11.0 µM -5%
active: [1]; at 33.0 µM 96% | [1]; at 100.0 µM 88% | [2]; at 100.0 µM 90% | [3]; at 33.0 µM 97% | [3]; at 100.0 µM 88% | [4]; at 33.0 µM 95% | [4]; [17] 90% | [4]; at 50.0 µM 91.3% | [4]; at 100.0 µM 87% | [5]; at 33.0 µM 96% | [5]; at 100.0 µM 91% | [6]; [17] 95% | [6]; at 50.0 µM 82.9% | [7]; at 33.0 µM 97% | [7]; at 100.0 µM 93% | [8]; [17] 80% | [8]; at 50.0 µM 86% | [9]; at 33.0 µM 97% | [9]; [17] 96% | [9]; at 50.0 µM 89% | [9]; at 100.0 µM 90% | [10]; at 33.0 µM 95% | [10]; at 100.0 µM 91% | [11]; at 33.0 µM 97% | [11]; at 100.0 µM 83% | [12]; at 33.0 µM 91% | [12]; at 100.0 µM 94% | [13]; [17] 97% | [13]; at 50.0 µM 83.6% | [14]; at 33.0 µM 96% | [14]; at 100.0 µM 91%

Cc1ccc(Nc2n[nH]c(=S)s2)cc1C
inactive: [1]; at 1.2 µM -23% | [1]; at 3.7 µM -22% | [1]; at 11.0 µM -19% | [1]; at 33.0 µM 1% | [2]; at 1.2 µM -7% | [2]; at 3.7 µM -5% | [2]; at 11.0 µM -21% | [2]; at 33.0 µM -9% | [2]; at 100.0 µM 48% | [15]; at 1.2 µM 14% | [15]; at 3.7 µM 17% | [15]; at 11.0 µM 21% | [15]; at 33.0 µM 54% | [4]; at 1.2 µM 1% | [4]; at 3.7 µM 0% | [4]; at 11.0 µM 10% | [4]; at 33.0 µM 11% | [4]; at 50.0 µM 67.7% | [5]; at 1.2 µM -33% | [5]; at 3.7 µM -29% | [5]; at 11.0 µM -17% | [5]; at 33.0 µM 65% | [6]; [16] 5% | [7]; at 1.2 µM 3% | [7]; at 3.7 µM -8% | [7]; at 11.0 µM -5% | [7]; at 33.0 µM -10% | [8]; [16] 65% | [9]; at 1.2 µM 6% | [9]; at 3.7 µM 12% | [9]; [16] 38% | [9]; at 11.0 µM 18% | [9]; at 33.0 µM 36% | [10]; at 1.2 µM -33% | [10]; at 3.7 µM -23% | [10]; at 11.0 µM -28% | [10]; at 33.0 µM 28% | [11]; at 1.2 µM -34% | [11]; at 3.7 µM -21% | [11]; at 11.0 µM -15% | [11]; at 33.0 µM 28% | [12]; at 1.2 µM -28% | [12]; at 3.7 µM -35% | [12]; at 11.0 µM -28% | [12]; at 33.0 µM 28% | [13]; at 50.0 µM 69.7% | [14]; at 1.2 µM 1% | [14]; at 3.7 µM -1% | [14]; at 11.0 µM 12% | [14]; at 33.0 µM 67%
active: [1]; at 100.0 µM 81% | [15]; [16] 93% | [15]; [17] 94% | [15]; at 50.0 µM 78.8% | [15]; at 100.0 µM 84% | [4]; [16] 96% | [4]; [17] 95% | [4]; at 100.0 µM 79% | [5]; at 100.0 µM 89% | [6]; [17] 90% | [7]; at 100.0 µM 76% | [8]; [17] 92% | [9]; [17] 91% | [9]; at 100.0 µM 80% | [10]; at 100.0 µM 85% | [11]; at 100.0 µM 83% | [12]; at 100.0 µM 77% | [13]; [16] 99% | [13]; [17] 99% | [14]; at 100.0 µM 87%

CCCCCCCCCCCCOC1C(COCCN2CCCC2)OC2OC(C)(C)OC21 (stereo not drawn)
active: [1]; at 11.0 µM 93% | [1]; at 33.0 µM 99% | [1]; at 100.0 µM 99% | [2]; at 33.0 µM 97% | [2]; at 100.0 µM 98% | [15]; at 11.0 µM 98% | [15]; at 33.0 µM 98% | [15]; [17] 99% | [15]; at 50.0 µM 93% | [15]; at 100.0 µM 98% | [4]; at 11.0 µM 97% | [4]; at 33.0 µM 99% | [4]; [17] 99% | [4]; at 50.0 µM 93.4% | [4]; at 100.0 µM 98% | [5]; at 11.0 µM 98% | [5]; at 33.0 µM 98% | [5]; at 100.0 µM 98% | [6]; [17] 99% | [6]; at 50.0 µM 90.2% | [8]; [17] 97% | [8]; at 50.0 µM 90.3% | [9]; at 11.0 µM 96% | [9]; at 33.0 µM 98% | [9]; [17] 98% | [9]; at 50.0 µM 88.5% | [9]; at 100.0 µM 98% | [10]; at 11.0 µM 78% | [10]; at 33.0 µM 98% | [10]; at 100.0 µM 98% | [11]; at 11.0 µM 94% | [11]; at 33.0 µM 98% | [11]; at 100.0 µM 98% | [12]; at 11.0 µM 97% | [12]; at 33.0 µM 98% | [12]; at 100.0 µM 98% | [13]; [17] 99% | [13]; at 50.0 µM 90% | [14]; at 11.0 µM 97% | [14]; at 33.0 µM 98% | [14]; at 100.0 µM 97%
inactive: [1]; at 1.2 µM 23% | [1]; at 3.7 µM 15% | [2]; at 1.2 µM 36% | [2]; at 3.7 µM 27% | [2]; at 11.0 µM 2% | [15]; at 1.2 µM 5% | [15]; at 3.7 µM 1% | [15]; [16] 13% | [4]; at 1.2 µM 18% | [4]; at 3.7 µM 11% | [4]; [16] 2% | [5]; at 1.2 µM 11% | [5]; at 3.7 µM 14% | [6]; [16] 19% | [8]; [16] 42% | [9]; at 1.2 µM -18% | [9]; at 3.7 µM -16% | [9]; [16] 29% | [10]; at 1.2 µM -13% | [10]; at 3.7 µM -28% | [11]; at 1.2 µM 25% | [11]; at 3.7 µM 27% | [12]; at 1.2 µM 22% | [12]; at 3.7 µM 21% | [13]; [16] 16% | [14]; at 1.2 µM 37% | [14]; at 3.7 µM 27%
